# Reference: PubChem BioAssay (NCI)
# Values joined by “and” are separate entries in the source; they are usually repeats but may differ in a detail not shown here. Identical values can stand only once. About 79,000 compounds went through this panel and 15% of them were active in at least one assay; those are over-represented in the sample as a whole. More than one record can exist for a structure, and the calls need not agree. Active and inactive are the calls of the source. Cut-off read from the data, not from the text of the source: active = growth inhibition above about 70%; inactive = the rest.
# Key:
# [1] = NCI Yeast Anticancer Drug Screen. Data for the rad50 strain (AID 155);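 note: 0% = growth of vehicle-only cultures of the same strain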; settings: S. cerevisiae rad50 strain growth inhibition, stronger effect = higher value
# Outline: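 Readout: growth inhibition relative to vehicle-treated cultures. Compound exposure was carried out in a genetically defined yeast strain deficient in DNA damage repair.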
# [2] = NCI Yeast Anticancer Drug Screen. Data for the mec2-1 strain (AID 157); settings: S. cerevisiae mec2-1 strain, stronger effect = higher value
# Outline: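 Yeast mec2-1 mutant treated with compound. Readout: growth inhibition vs vehicle controls.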
# [3] = NCI Yeast Anticancer Drug Screen. Data for the sgs1 mgt1 strain (AID 161);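 note: 0% = growth of cultures given vehicle only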; settings: S. cerevisiae sgs1 mgt1 strain, stronger effect = higher value
# Outline: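 Genetically altered yeast, compound exposure, growth inhibition relative to vehicle.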
# [4] = NCI Yeast Anticancer Drug Screen. Data for the cln2 rad14 strain (AID 165);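 note: 0% = growth equal to vehicle treated cultures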; settings: S. cerevisiae cln2 rad14 strain, stronger effect = higher value
# Outline: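 cln2 rad14 yeast strain; compound exposure; growth inhibition read vs vehicle controls.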
# [5] = NCI Yeast Anticancer Drug Screen. Data for the bub3 strain (AID 167); settings: S. cerevisiae bub3 mutant strain, stronger effect = higher value
# Outline: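 Readout: yeast growth inhibition, expressed relative to vehicle-only wells. The test organism is a mutant strain from a panel with lesions in DNA repair or checkpoint genes.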
# [6] = NCI Yeast Anticancer Drug Screen. Data for the wt2 strain (AID 169);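 note: 0% = growth of vehicle-treated yeast cultures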; settings: S. cerevisiae wt2 strain growth inhibition, stronger effect = higher value
# Outline: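 Read-out: growth inhibition versus vehicle-treated control cultures after compound exposure of the yeast strain.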
# [7] = NCI Yeast Anticancer Drug Screen. Data for the mlh1 rad18 strain (AID 175); settings: S. cerevisiae mlh1 rad18 strain growth inhibition, stronger effect = higher value
# Outline: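 Yeast w/ defined DNA-repair lesions; compound exposure; growth vs vehicle controls → % inhibition.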
# [8] = at 5.0 µM (retest, dose inferred, filed as 0.5)
# [9] = at 50.0 µM (retest, dose inferred, filed as 5.0)
smiles,measurement,setting,value
CCC(C)c1ccc(O)c(C(C)CC)c1 (configuration not stated),growth inhibition,[1]; [8],40% (inactive)
same,growth inhibition,[1]; [9],98% (active)
same,growth inhibition,[1]; at 50.0 µM,58.9% (inactive)
same,growth inhibition,[2]; [8],57% (inactive)
same,growth inhibition,[2]; [9],98% (active)
same,growth inhibition,[2]; at 50.0 µM,30.3% (inactive)
same,growth inhibition,[3]; [8],-26% (inactive)
same,growth inhibition,[3]; [9],72% (active)
same,growth inhibition,[3]; at 50.0 µM,45.8% (inactive)
same,growth inhibition,[4]; [8],15% (inactive)
same,growth inhibition,[4]; [9],60% (inactive)
same,growth inhibition,[4]; at 50.0 µM,27.8% (inactive)
same,growth inhibition,[5]; [8],38% (inactive)
same,growth inhibition,[5]; [9],63% (inactive)
same,growth inhibition,[5]; at 50.0 µM,68.7% (inactive)
same,growth inhibition,[6]; at 1.2 µM,-3% (inactive)
same,growth inhibition,[6]; at 3.7 µM,-13% (inactive)
same,growth inhibition,[6]; at 11.0 µM,-11% (inactive)
same,growth inhibition,[6]; at 33.0 µM,-1% (inactive)
same,growth inhibition,[6]; at 100.0 µM,98% (active)
same,growth inhibition,[7]; [8],44% (inactive)
same,growth inhibition,[7]; [9],99% (active)
same,growth inhibition,[7]; at 50.0 µM,58.9% (inactive)
O=C(CCC(=O)OCCOc1ccccc1)OCCOc1ccccc1,growth inhibition,[1]; [8],10% (inactive)
same,growth inhibition,[1]; [9],-1% (inactive)
same,growth inhibition,[1]; at 50.0 µM,-3.5% (inactive)
same,growth inhibition,[2]; [8],-16% (inactive)
same,growth inhibition,[2]; [9],-13% (inactive)
same,growth inhibition,[2]; at 50.0 µM,-4.7% (inactive)
same,growth inhibition,[3]; [8],17% (inactive)
same,growth inhibition,[3]; [9],3% (inactive)
same,growth inhibition,[3]; at 50.0 µM,-6.4% (inactive)
same,growth inhibition,[4]; [8],7% (inactive)
same,growth inhibition,[4]; [9],20% (inactive)
same,growth inhibition,[4]; at 50.0 µM,21.6% (inactive)
same,growth inhibition,[5]; [8],1% (inactive)
same,growth inhibition,[5]; [9],7% (inactive)
same,growth inhibition,[5]; at 50.0 µM,-4% (inactive)
Cc1cc2c(c(Br)c1O)Oc1c(cc(C)c(O)c1Br)C21OC(=O)c2ccccc21,growth inhibition,[1]; [8],52% (inactive)
same,growth inhibition,[1]; [9],98% (active)
same,growth inhibition,[1]; at 50.0 µM,90.7% (active)
same,growth inhibition,[2]; [8],42% (inactive)
same,growth inhibition,[2]; [9],99% (active)
same,growth inhibition,[2]; at 50.0 µM,93% (active)
same,growth inhibition,[3]; [8],55% (inactive)
same,growth inhibition,[3]; [9],99% (active)
same,growth inhibition,[3]; at 50.0 µM,92.6% (active)
same,growth inhibition,[4]; [8],36% (inactive)
same,growth inhibition,[4]; [9],98% (active)
same,growth inhibition,[4]; at 50.0 µM,92.5% (active)
same,growth inhibition,[5]; [8],52% (inactive)
same,growth inhibition,[5]; [9],99% (active)
same,growth inhibition,[5]; at 50.0 µM,91% (active)
COc1cccc(-c2nnc(-c3ccccc3)o2)c1,growth inhibition,[1]; [8],32% (inactive) and 33% (inactive)
same,growth inhibition,[1]; [9],36% (inactive) and 55% (inactive)
same,growth inhibition,[1]; at 50.0 µM,29.4% (inactive) and 89.1% (active)
same,growth inhibition,[2]; [8],36% (inactive) and 45% (inactive)
same,growth inhibition,[2]; [9],40% (inactive) and 55% (inactive)
same,growth inhibition,[2]; at 50.0 µM,16.4% (inactive) and 85.8% (active)
same,growth inhibition,[3]; [8],-1% (inactive) and 11% (inactive)
same,growth inhibition,[3]; [9],52% (inactive) and 99% (active)
same,growth inhibition,[3]; at 50.0 µM,33.5% (inactive) and 89.4% (active)
same,growth inhibition,[4]; [8],73% (active) and 21% (inactive)
same,growth inhibition,[4]; [9],18% (inactive) and 98% (active)
same,growth inhibition,[4]; at 50.0 µM,32.5% (inactive) and 80.2% (active)
same,growth inhibition,[5]; [8],30% (inactive) and 13% (inactive)
same,growth inhibition,[5]; [9],85% (active) and 98% (active)
same,growth inhibition,[5]; at 50.0 µM,71% (active) and 15.5% (inactive)
same,growth inhibition,[6]; at 1.2 µM,20% (inactive)
same,growth inhibition,[6]; at 3.7 µM,7% (inactive)
same,growth inhibition,[6]; at 11.0 µM,4% (inactive)
same,growth inhibition,[6]; at 33.0 µM,46% (inactive)
same,growth inhibition,[6]; at 100.0 µM,97% (active)
same,growth inhibition,[7]; [8],30% (inactive) and 34% (inactive)
same,growth inhibition,[7]; [9],44% (inactive) and 54% (inactive)
same,growth inhibition,[7]; at 50.0 µM,16.9% (inactive) and 84.1% (active)
CN1CCCc2cc(/C=C\c3ccnc4ccccc34)ccc21,growth inhibition,[1]; [8],-2% (inactive)
same,growth inhibition,[1]; [9],94% (active)
same,growth inhibition,[1]; at 50.0 µM,96% (active)
same,growth inhibition,[2]; [8],-10% (inactive)
same,growth inhibition,[2]; [9],97% (active)
same,growth inhibition,[2]; at 50.0 µM,97.1% (active)
same,growth inhibition,[3]; [8],-10% (inactive)
same,growth inhibition,[3]; [9],96% (active)
same,growth inhibition,[3]; at 50.0 µM,98.3% (active)
same,growth inhibition,[4]; [8],-6% (inactive)
same,growth inhibition,[4]; [9],94% (active)
same,growth inhibition,[4]; at 50.0 µM,93% (active)
same,growth inhibition,[5]; [8],-7% (inactive)
same,growth inhibition,[5]; [9],94% (active)
same,growth inhibition,[5]; at 50.0 µM,96.8% (active)
COc1cc(OC)c(OC)cc1/C=C\c1ccnc2ccccc12,growth inhibition,[1]; [8],19% (inactive)
same,growth inhibition,[1]; [9],73% (active)
same,growth inhibition,[1]; at 50.0 µM,33.8% (inactive)
same,growth inhibition,[2]; [8],13% (inactive)
same,growth inhibition,[2]; [9],65% (inactive)
same,growth inhibition,[2]; at 50.0 µM,37% (inactive)
same,growth inhibition,[3]; [8],10% (inactive)
same,growth inhibition,[3]; [9],88% (active)
same,growth inhibition,[3]; at 50.0 µM,88.4% (active)
same,growth inhibition,[4]; [8],18% (inactive)
same,growth inhibition,[4]; [9],57% (inactive)
same,growth inhibition,[4]; at 50.0 µM,41.5% (inactive)
same,growth inhibition,[5]; [8],6% (inactive)
same,growth inhibition,[5]; [9],79% (active)
same,growth inhibition,[5]; at 50.0 µM,62.8% (inactive)
same,growth inhibition,[7]; [8],13% (inactive)
same,growth inhibition,[7]; [9],83% (active)
COc1cc2c(cc1O)C1CN(C2)Cc2cc(OC)c(O)cc21,growth inhibition,[1]; [8],-5% (inactive)
same,growth inhibition,[1]; [9],67% (inactive)
same,growth inhibition,[1]; at 50.0 µM,51.4% (inactive)
same,growth inhibition,[2]; [8],-3% (inactive)
same,growth inhibition,[2]; [9],78% (active)
same,growth inhibition,[2]; at 50.0 µM,35% (inactive)
same,growth inhibition,[3]; [8],-11% (inactive)
same,growth inhibition,[3]; [9],76% (active)
same,growth inhibition,[3]; at 50.0 µM,30.3% (inactive)
same,growth inhibition,[4]; [8],2% (inactive)
same,growth inhibition,[4]; [9],75% (active)
same,growth inhibition,[4]; at 50.0 µM,79.2% (active)
same,growth inhibition,[5]; [8],-2% (inactive)
same,growth inhibition,[5]; [9],69% (inactive)
same,growth inhibition,[5]; at 50.0 µM,33.7% (inactive)
COc1nc(N)c(NC2OCC(O)C(O)C2O)c(=O)n1C (configuration not stated),growth inhibition,[1]; at 50.0 µM,-32.8% (inactive) [middle of 5 runs]
Fc1ccccc1-c1ncc(-c2ccccc2)o1,growth inhibition,[1]; [8],65% (inactive)
same,growth inhibition,[1]; [9],96% (active)
same,growth inhibition,[1]; at 50.0 µM,23.4% (inactive)
same,growth inhibition,[2]; [8],60% (inactive)
same,growth inhibition,[2]; [9],94% (active)
same,growth inhibition,[2]; at 50.0 µM,22.2% (inactive)
same,growth inhibition,[3]; [8],-14% (inactive)
same,growth inhibition,[3]; [9],60% (inactive)
same,growth inhibition,[3]; at 50.0 µM,51.8% (inactive)
same,growth inhibition,[4]; [8],39% (inactive)
same,growth inhibition,[4]; [9],70% (active)
same,growth inhibition,[4]; at 50.0 µM,13.7% (inactive)
same,growth inhibition,[5]; [8],24% (inactive)
same,growth inhibition,[5]; [9],82% (active)
same,growth inhibition,[5]; at 50.0 µM,16.7% (inactive)
same,growth inhibition,[6]; at 1.2 µM,-1% (inactive)
same,growth inhibition,[6]; at 3.7 µM,-3% (inactive)
same,growth inhibition,[6]; at 11.0 µM,-10% (inactive)
same,growth inhibition,[6]; at 33.0 µM,-2% (inactive)
same,growth inhibition,[6]; at 100.0 µM,28% (inactive)
same,growth inhibition,[7]; [8],36% (inactive)
same,growth inhibition,[7]; [9],91% (active)
same,growth inhibition,[7]; at 50.0 µM,4.3% (inactive)
